Records with an inconclusive call do not appear. Unmarked numbers belong to inactive results. Activity calls are given as the source filed them. Calls follow the shape of the dose curve; as a rule, active = well fitted activation curve with a large enough effect; inconclusive = small, poorly fitted or top-dose-only effect; inactive = no such curve, though single readings can be large or run the other way.
Potency is read from the fitted curve at half-maximal effect.

The assay is described as follows: qHTS Assay for Identifying a Potential Treatment of Ataxia-Telangiectasia: Secondary assay (no NCS) hit validation.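 Also: phosphorylated KAP1 signal as a proxy for ATM-like kinase activity.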 As to activation: 0% is about no effect. The following applies: A-T patient fibroblasts, AlphaLISA, no DNA damage added, 90 min; series mostly up to 76.9 µM; activation: at the top concentration. The procedure, abridged:
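hTERT-immortalized A-T patient fibroblasts (F2112), 500 cells/well, exposed to compounds at up to 76.7 uM final without NCS at 37C. KAP-1 phosphorylation measured by AlphaLISA after lysis and 6 h detection at 25C.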
In general terms: In qHTS, concentration-response curves come from the screen itself.
In the case of `CC(=O)Nc1ccc(NC2=CC(=O)c3ccccc3C2=O)cc1`, the “activation” value is -3.23%.

As to `CCc1ccc(NC(=O)N[C@H](C(=O)O)C(C)CC)cc1` (stereo partly specified), the “activation” value was -2.54%.

Take `COc1ccccc1OC(=O)Nc1ccc(Cl)cc1`: the Potency was 3.28 µM (active).

For the compound `OC(CN1CCCCC1)Cn1c2ccc(Cl)cc2c2cc(Cl)ccc21` (stereo unspecified), the “activation” value was 1.08%.

In the case of `COc1cccc(C2C(C(N)=O)=C(C)Nc3nc(CCCO)nn32)c1` (stereo unspecified), the “activation” value was -0.87%.

On to `COc1ccc(C(=O)CSc2nc3ncccc3[nH]2)cc1OC`, for which the “activation” value was -4.24%.

For `CCOc1cccc(C(=O)Nc2ccccc2N2CCN(C(=O)C(C)C)CC2)c1`, the “activation” value was -5.38%.

Take `Cc1cccc(NC(=O)/C(C#N)=C/c2ccc(F)cc2)n1`: the Potency is 1.84 µM (active).

For `CN(C)c1ccc2nc3ccc(=[N+](C)C)cc-3sc2c1`, the Potency is 14.6 µM (active).

As to `CNC(=S)N/N=C/c1ccc2c(c1)OCCO2`, the “activation” value is 75.4%.

Regarding `Cc1nc(Nc2ccc(Cl)cc2)c2oc3ccccc3c2n1`, the “activation” value was -1.08%.

For `O=C(C[n+]1cccc2ccccc21)c1ccc(NC(=O)c2ccccc2)cc1`, the “activation” value is -0.848%.

Turning to `COc1ccc(Nc2cc3n(c(=O)n2)CCc2cc(OC)c(OC)cc2-3)cc1`, the “activation” value was 4.35%.

Take `CC(C)CNS(=O)(=O)c1cc(C(=O)O)c(Cl)cc1Cl`: the “activation” value was 10.4%.

`O=C(Nc1ccc(N2CCCC2)cc1)c1ccc(Cl)cc1Cl`: the “activation” value was -20%.

In the case of `O=[N+]([O-])c1ccc(F)cc1F`, the Potency was 32.8 µM (active).

The values are drawn from PubChem BioAssay AID493201 (National Center for Advancing Translational Sciences (NCATS), 2011).
